Laboratory results reported in PubChem BioAssay AID1159580 (chemical genetic matrix, 2015).
“And” between values parts separate entries of the source, which are not always exact repeats. Identical values can stand only once. About 2,000 (36%) of roughly 5,500 compounds were called active. Inconclusive results (about 18%) are left out. No stated cut-off is given here; in the data, active means normalized growth mostly below about 0.91 (no sharp cut-off); inconclusive means no clear call, values can overlap the other calls; inactive means mostly above about 0.92. This is one part of the list.

Assay: chemical genetic growth profiling, strain panel (AID 1159580);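 further: tested at 20 µM; growth read once vehicle control cultures reached saturation at 30 °C; 1 = growth at the plate median or of vehicle wells; lower values mean less growth of the strain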
Conditions: growth OD

Measured: normalized growth

COc1ccc(C(=O)N2CCCC2=O)cc1
inactive: S. cerevisiae deletion strains, locus YJR075W, strain HOC1, active compounds read low 0.99 | S. cerevisiae deletion strains, locus YKL009W, strain mrt4, active compounds read low 0.97 | S. cerevisiae deletion strains, locus YKL068W, active compounds read low 0.976 | S. cerevisiae deletion strains, locus YKL085W, strain MDH1 (second series), active compounds read low 0.984 | S. cerevisiae deletion strains, locus YKL085W, strain MDH1, active compounds read low 0.984 | S. cerevisiae deletion strains, locus YKL160W, strain elf1, active compounds read low 0.952 | S. cerevisiae deletion strains, locus YKL190W, strain CNB1, active compounds read low 0.993 | S. cerevisiae deletion strains, locus YKR001C, strain vps1, active compounds read low 0.968 | S. cerevisiae deletion strains, locus YKR026C, strain gcn3, active compounds read low 0.976 | S. cerevisiae deletion strains, locus YKR091W, strain srl3, active compounds read low 0.969 | S. cerevisiae deletion strains, locus YLL001W, strain dnm1, active compounds read low 0.963 | S. cerevisiae deletion strains, locus YLL026W, active compounds read low 0.98 | S. cerevisiae deletion strains, locus YLL041C, strain sdh2, active compounds read low 0.986 | S. cerevisiae deletion strains, locus YLR027C, strain aat2, active compounds read low 0.963 | S. cerevisiae deletion strains, locus YLR039C, strain RIC1, active compounds read low 0.947 | S. cerevisiae deletion strains, locus YLR058C, strain SHM2, active compounds read low 0.978 | S. cerevisiae deletion strains, locus YLR102C, strain apc9, active compounds read low 0.979 | S. cerevisiae deletion strains, locus YLR221C, strain rsa3, active compounds read low 0.945 | S. cerevisiae deletion strains, locus YLR258W, strain gsy2, active compounds read low 0.98 | S. cerevisiae deletion strains, locus YLR262C, strain YPT6 (second series), active compounds read low 0.967 | S. cerevisiae deletion strains, locus YLR262C, strain YPT6, active compounds read low 0.902 | S. cerevisiae deletion strains, locus YLR268W, strain sec22, active compounds read low 0.971 | S. cerevisiae deletion strains, locus YLR320W, strain mms22, active compounds read low 0.933 | S. cerevisiae deletion strains, locus YLR330W, strain CHS5, active compounds read low 0.986 | S. cerevisiae deletion strains, locus YLR342W, strain FKS1 (second series), active compounds read low 0.995 | S. cerevisiae deletion strains, locus YLR342W, strain FKS1, active compounds read low 0.99 | S. cerevisiae deletion strains, locus YLR357W, strain rsc2, active compounds read low 0.991 | S. cerevisiae deletion strains, locus YLR370C, strain arc18, active compounds read low 0.963 | S. cerevisiae deletion strains, locus YLR371W, strain rom2, active compounds read low 0.993 | S. cerevisiae deletion strains, locus YLR384C, strain iki3, active compounds read low 0.958 | S. cerevisiae deletion strains, locus YLR418C, strain cdc73, active compounds read low 0.967 | S. cerevisiae deletion strains, locus YML016C, strain PPZ1, active compounds read low 0.983 | S. cerevisiae deletion strains, locus YML032C, strain rad52, active compounds read low 1 | S. cerevisiae deletion strains, locus YML120C, strain ndi1, active compounds read low 0.94 | S. cerevisiae deletion strains, locus YML124C, strain tub3, active compounds read low 0.994 | S. cerevisiae deletion strains, locus YMR058W, strain fet3, active compounds read low 0.971 | S. cerevisiae deletion strains, locus YMR078C, strain ctf18, active compounds read low 0.974 | S. cerevisiae deletion strains, locus YMR125W, strain sto1, active compounds read low 0.973 | S. cerevisiae deletion strains, locus YMR129W, active compounds read low 0.986 | S. cerevisiae deletion strains, locus YMR205C, strain PFK2, active compounds read low 0.971 | S. cerevisiae deletion strains, locus YMR223W, strain ubp8, active compounds read low 0.995 | S. cerevisiae deletion strains, locus YMR231W, strain pep5, active compounds read low 0.978 | S. cerevisiae deletion strains, locus YMR263W, strain SAP30, active compounds read low 0.964 | S. cerevisiae deletion strains, locus YMR307W, strain GAS1, active compounds read low 0.99 | S. cerevisiae deletion strains, locus YNL067W, strain RPL9B, active compounds read low 0.974 | S. cerevisiae deletion strains, locus YNL071W, strain lat1, active compounds read low 0.982 | S. cerevisiae deletion strains, locus YNL128W, strain TEP1, active compounds read low 0.979 | S. cerevisiae deletion strains, locus YNL153C, strain GIM3, active compounds read low 0.965 and 1.01 | S. cerevisiae deletion strains, locus YNL175C, strain NOP13, active compounds read low 1 | S. cerevisiae deletion strains, locus YNL197C, strain WHI3, active compounds read low 1.01 | S. cerevisiae deletion strains, locus YNL209W, strain ssb2, active compounds read low 0.984 | S. cerevisiae deletion strains, locus YNL224C, strain SQS1, active compounds read low 1.02 | S. cerevisiae deletion strains, locus YNL233W, strain BNI4, active compounds read low 0.99 | S. cerevisiae deletion strains, locus YNL248C, strain rpa49, active compounds read low 0.976 | S. cerevisiae deletion strains, locus YNL250W, strain rad50, active compounds read low 0.964 | S. cerevisiae deletion strains, locus YNL271C, strain bni1, active compounds read low 0.986 | S. cerevisiae deletion strains, locus YNL298W, strain CLA4, active compounds read low 0.982 | S. cerevisiae deletion strains, locus YNL307C, strain MCK1, active compounds read low 0.989 | S. cerevisiae deletion strains, locus YNL322C, strain KRE1 (second series), active compounds read low 0.955 | S. cerevisiae deletion strains, locus YNL322C, strain KRE1, active compounds read low 0.986 and 1 | S. cerevisiae deletion strains, locus YNR049C, strain mso1, active compounds read low 0.954 | S. cerevisiae deletion strains, locus YNR052C, strain pop2, active compounds read low 0.974 | S. cerevisiae deletion strains, locus YOL006C, strain TOP1, active compounds read low 0.921 | S. cerevisiae deletion strains, locus YOL012C, strain htz1 0.923 | S. cerevisiae deletion strains, locus YOL147C, strain pex11, active compounds read low 0.99 | S. cerevisiae deletion strains, locus YOR001W, strain rrp6, active compounds read low 0.998 | S. cerevisiae deletion strains, locus YOR061W, strain CKA2, active compounds read low 0.949 | S. cerevisiae deletion strains, locus YOR069W, strain VPS5, active compounds read low 0.987 | S. cerevisiae deletion strains, locus YOR070C, strain gyp1, active compounds read low 0.991 | S. cerevisiae deletion strains, locus YOR080W, strain dia2, active compounds read low 0.976 | S. cerevisiae deletion strains, locus YOR083W, strain WHI5 (second series), active compounds read low 1.02 | S. cerevisiae deletion strains, locus YOR083W, strain WHI5, active compounds read low 0.946 | S. cerevisiae deletion strains, locus YOR106W, strain vam3, active compounds read low 0.93 | S. cerevisiae deletion strains, locus YOR136W, strain idh2, active compounds read low 0.99 | S. cerevisiae deletion strains, locus YOR144C, strain elg1, active compounds read low 0.999 | S. cerevisiae deletion strains, locus YOR184W, strain ser1, active compounds read low 0.993 | S. cerevisiae deletion strains, locus YOR265W, strain rbl2, active compounds read low 0.989 | S. cerevisiae deletion strains, locus YOR270C, strain vph1, active compounds read low 0.929 | S. cerevisiae deletion strains, locus YOR290C, strain snf2, active compounds read low 0.933 | S. cerevisiae deletion strains, locus YOR316C, strain cot1, active compounds read low 0.978 | S. cerevisiae deletion strains, locus YPL051W, strain arl3, active compounds read low 1.01 | S. cerevisiae deletion strains, locus YPL055C, strain LGE1, active compounds read low 0.988 | S. cerevisiae deletion strains, locus YPL078C, strain atp4, active compounds read low 0.963 | S. cerevisiae deletion strains, locus YPL106C, strain sse1, active compounds read low 0.925 | S. cerevisiae deletion strains, locus YPL240C, strain hsp82, active compounds read low 0.986 | S. cerevisiae deletion strains, locus YPL241C, strain CIN2, active compounds read low 1.03 and 1 | S. cerevisiae deletion strains, locus YPR119W, strain clb2, active compounds read low 0.991 | S. cerevisiae deletion strains, locus YPR141C, strain kar3, active compounds read low 0.962 | S. cerevisiae deletion strains, locus YPR163C, strain tif3, active compounds read low 1 | S. cerevisiae deletion strains, locus YPR167C, strain met16, active compounds read low 0.972 | S. cerevisiae deletion strains, strain wtn01, active compounds read low 0.984 | S. cerevisiae strains, strain wild type, active compounds read low 0.993
